MITF primary: human MITF inhibition, primary screen. inhibition, % at 2.6 µM. AID 1259374. O75030. 0.91% of 650,000 active. AlphaScreen MITF homodimerization, bead proximity signal; in the data active means inhibition above about 50%
Target sequence (O75030 whole entry, looked up): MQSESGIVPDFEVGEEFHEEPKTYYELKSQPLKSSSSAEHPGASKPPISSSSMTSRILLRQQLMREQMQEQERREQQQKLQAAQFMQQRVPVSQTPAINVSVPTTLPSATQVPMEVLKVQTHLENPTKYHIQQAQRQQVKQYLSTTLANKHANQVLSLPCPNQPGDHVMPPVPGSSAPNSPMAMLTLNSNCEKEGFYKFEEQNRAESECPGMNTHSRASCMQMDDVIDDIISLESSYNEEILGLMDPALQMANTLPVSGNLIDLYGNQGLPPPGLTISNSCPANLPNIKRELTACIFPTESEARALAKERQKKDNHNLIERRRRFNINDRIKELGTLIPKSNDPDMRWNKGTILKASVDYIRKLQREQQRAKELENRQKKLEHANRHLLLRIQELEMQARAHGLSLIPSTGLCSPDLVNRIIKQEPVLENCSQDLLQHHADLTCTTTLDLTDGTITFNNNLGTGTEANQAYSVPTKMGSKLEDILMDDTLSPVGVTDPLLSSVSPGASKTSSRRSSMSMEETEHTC
TEAD-YAP block: TEAD-YAP interaction inhibition; inhibition, % at 9.12 µM; HEK-TIYL cells, TEAD-Gal4/YAP UAS-luciferase luminescence; 1.4% of 640,000 active; in the data active means inhibition above about 32%
FBW7 act: activators of human E3 ligase FBW7; Q969H0; AlphaScreen FBW7–phospho-cyclin E peptide binding, activator screen; normalized activity (activation), % at 26.1 µM; 0.13% of 650,000 active; in the data active means normalized activity above about 1.9%;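 further: purified mutant Fbw7 with reduced substrate affinity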
GPR151 ag: activators of human GPR151 | Q8TDV0 | PathHunter beta-arrestin GPR151 cells, luminescence | activation, % at 11.2 µM | 1% of 650,000 active | AID 1508602; in the data active means activation above about 4.9%
GPR151 conf act: confirmation of human GPR151 activators. shares compounds with GPR151 ag. GPR151 PathHunter beta-arrestin cells, luminescence, 90 min; % of EA-reagent control over plate median. activation, % at 11.2 µM. 6,700 tested, under 10 active. AID 1508609;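 active means mean percent activation across replicates above the confirmation screen cutoff of 4.91%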
GPR119 ag: counter-screen for GPR151 activators: effect on human GPR119 | GPR119 PathHunter beta-arrestin cells, luminescence, 90 min; 0 = compound-well median, 100 = enzyme-acceptor control | 0.3% of 6,700 active | shares compounds with GPR151 ag | activation, % at 11.2 µM;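 active means mean percent activation in the counterscreen above 29.09%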;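 further: counterscreen on off-target GPR119 to flag nonselective hits from the GPR151 activator screen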
Numbers stand for hits; . = inactive; / = no result shown. Only some compounds are listed: those with a hit (about 3.5% of all), similar ones and a draw of the others.

SMILES	MITF primary	TEAD-YAP block	FBW7 act	GPR151 ag	GPR151 conf act	GPR119 ag
O=C(O)c1ccc(N2C(=O)/C(=C\c3cccs3)SC2=S)cc1O	.	.	.	.	/	/
O=C(Cc1ccccc1)N1CCC(C(=O)N2CCN(c3ccccc3)CC2)CC1	.	.	.	.	/	/
CN(C)CCCSC(=N)N	.	/	.	.	/	/
Cc1ccc(-n2c(=S)sc3c(=O)n(-c4ccc(F)cc4)c(=S)[nH]c32)c(C)c1	.	.	.	.	/	/
O=C(c1ccc([N+](=O)[O-])cc1)N1CCC(C(=O)N2CCN(c3ccccc3)CC2)CC1	.	.	.	11	.	.
Cc1ccc(CN2CCN(Cc3cccc4nccnc34)CC2CCO)cc1 (stereo not drawn)	.	.	.	6.7	.	.
CCCCCNc1nc(-c2ccco2)c2c(c1C#N)CCCC2	.	.	.	.	/	/
Cc1ccc(-n2c(C)cc(/C=N/Nc3ccccn3)c2C)cc1	.	.	.	5.5	.	.
CC(=O)N1CCN(Cc2ccccc2[N+](=O)[O-])CC1	.	.	.	.	/	/
COc1ccc(-n2c(=S)[nH]c3cc(C(=O)N4CCC(C(N)=O)CC4)ccc3c2=O)cc1	.	.	.	.	/	/
CCOC(=O)c1ccccc1NC(=O)n1ncc2cc(Cl)ccc21	.	.	.	.	/	/
CCC(=O)N1CCC[C@@H]2CN(C(=O)/C=C/c3cccs3)CC[C@H]21	.	.	.	5.6	.	.
COC(=O)c1c(NC(=O)c2ccc(S(=O)(=O)N(C)C)cc2)sc2c1CCN(C(C)=O)C2	.	.	.	.	/	/
Cc1ccc(C(=O)Nc2nnc(S(=O)(=O)N3c4ccccc4CC3C)s2)cc1 (stereo not drawn)	.	.	.	5.6	.	.
O=C(NNC(=S)NC1CCCCC1)c1ccc(Br)o1	.	.	.	.	/	/
Cc1cc2c(cc1S(=O)(=O)N1CCC(C(N)=O)(N3CCCCC3)CC1)OCC(=O)N2	.	.	.	.	/	/
CCC(C)CC(=O)N1CCc2nnc(CNC(=O)CCc3cccnc3)n2CC1 (stereo not drawn)	.	.	.	9.0	.	.
Cc1ccc(NC(=O)/C=C\C(=O)O)cc1	.	.	.	.	/	/
Cc1c2[nH]c(=O)c(Oc3ccc(C(=O)c4ccc(F)cc4)cc3)c-2n(-c2ccccc2)n1C	.	.	.	.	/	/
CC(=O)Nc1ccc(NC(=O)COc2ccc(Br)cc2C)cc1	.	.	.	8.7	.	.
CCc1cccc(C)c1NC(=O)CSc1ncn[nH]1	.	.	.	7.4	.	.
CN(CCOc1ccccc1)Cc1nc(-c2ccccc2)no1	.	.	.	9.5	.	.
O=[N+]([O-])c1ccccc1/C=N/NS(=O)(=O)c1ccc(Cl)cc1	.	.	.	14	.	.
CCc1cc2cccc(C)c2nc1NCCNC(C)=O	.	.	.	.	/	/
COc1ccccc1NC(=O)CSc1nc2ccsc2c(=O)n1-c1ccc(Cl)cc1	.	.	.	5.6	.	.
SMILES	MITF primary	TEAD-YAP block	FBW7 act	GPR151 ag	GPR151 conf act	GPR119 ag
Nc1ccccc1N=Cc1sc2ccccc2c1O	.	.	.	.	/	/
O=C(O)CN1C(=O)c2cccc3c(Cl)cc(Cl)c1c23	.	.	.	6.1	.	.
CC(=O)N1CCCN(S(=O)(=O)c2cccc3cnccc23)CC1	.	.	.	5.4	.	.
CN(C)c1ccc(NC2=CC(=O)N(CCc3ccccc3)C2=O)cc1	.	.	.	.	/	/
C#CCNc1cc(-c2ccccc2)nc2ncnn12	.	.	.	7.1	.	.
O=C(CNCCc1ccccc1)Nc1ccccc1N1CCCCCC1	.	.	.	.	/	/
O=C(N/N=C/c1ccc(O)c(O)c1O)c1ccc(Cl)cc1Cl	.	.	.	.	/	/
Cc1cc(Nc2ccc(Oc3ccccc3)cc2)nc(Nc2ncccn2)n1	.	.	.	.	/	/
CCOC(=O)C1(CCOC)CCN(C(=O)Cc2ccc(SC)cc2)CC1	.	.	.	.	/	/
CCCCCC(=O)Nc1ccc(N2CCN(CC)CC2)cc1	.	.	.	11	.	.
CCN(CC(=O)Nc1cc(F)ccc1F)CC(=O)Nc1ccccc1C(F)(F)F	.	.	.	.	/	/
Cc1cc(C)cc(NC(=O)Nc2nnc(N3C(C)CCCC3C)s2)c1 (stereo not drawn)	.	.	.	.	/	/
O=C(/C=C/c1ccco1)NCCCNC(=O)/C=C/c1ccco1	.	.	.	.	/	/
CC(C)N(CCNC1CCS(=O)(=O)C1)C(C)C (stereo not drawn)	.	.	.	8.4	.	.
CCOc1ccc(NC(=O)C(Sc2ccccc2)c2ccccc2)c([N+](=O)[O-])c1 (stereo not drawn)	.	.	.	6.1	.	.
Cc1cccc(NC(=O)CSc2nnc(NC(=O)COc3ccc(Cl)cc3)s2)c1	.	.	.	6.5	.	.
COc1cccc(CN(CCN(C)C)C(=O)[C@@H](Cc2ccc(-c3cn[nH]c3)cc2)NC(=O)C(C)O)c1 (stereo partly drawn)	.	.	.	5.1	.	.
O=C1NN(c2ccccc2)C(=O)/C1=C\c1ccc(-c2ccc([N+](=O)[O-])cc2)o1	.	.	.	.	/	/
CCOC(=O)C1=C(C)N=c2s/c(=C\c3cc([N+](=O)[O-])ccc3N3CCOCC3)c(=O)n2C1c1ccccc1OC (stereo not drawn)	.	.	.	.	/	/
COc1ccc(CCNC(=O)c2cnc(Nc3ccc(N4CCOCC4)cc3)s2)cc1	.	.	.	.	/	/
COc1ccc2c(c1)NC1(CCN(C(=O)CCn3ncc4ccccc43)CC1)c1cccn1-2	.	.	.	.	/	/
COc1ccc(C(=O)NC(=S)N2CCOCC2)cc1	.	.	.	6.1	.	.
CC1CCN(Cc2nnnn2CCCC(=O)N(C)C2CCOC2)CC1 (stereo not drawn)	.	.	.	8.7	.	.
COCCCn1c(=O)[nH]c2ncc(-c3cc(OC)c(OC)c(OC)c3)nc21	.	.	.	6.0	.	.
c1ccc(Cc2nc(NCC3COc4ccccc4O3)c3c4c(sc3n2)CCCC4)cc1 (stereo not drawn)	.	.	.	.	/	/
CCCN1C(=O)C(O)(CC(=O)c2ccccc2OC)c2cc(Br)ccc21 (stereo not drawn)	.	.	.	.	/	/
O=C(Cc1ccc(F)cc1)NCC(c1ccsc1)N1CCCCCC1 (stereo not drawn)	.	.	.	6.9	.	.
COc1ccc(CCNC(=O)CN2N=C(c3ccc(C)cc3)CCC2=O)cc1OC	.	.	.	6.7	.	.
O=C(O)c1ccc(Cn2cnc3scc(-c4ccccc4)c3c2=O)cc1	.	.	.	5.2	.	.
CC(C)NCCOCCOc1cccc(Cl)c1	.	.	.	8.4	.	.

Bioassay records deposited in PubChem by The Scripps Research Institute Molecular Screening Center.
